Molecules are shown by their SMILES. The whole screen tested about 1,300 compounds, of which about 330 (25%) were called active. The rule behind the calls is not given here. Only a sample is shown. Measured potencies and affinities stand elsewhere.

This assay in a line: MALME3 melanoma cell viability loss, dose response, orthogonal assay for MITF inhibitor project, CellTiter-Glo, cherry-picked (AID 493191). The note with it: CellTiter-Glo luminescence, 24 h; series mostly up to 35 µM; activity change, negative = inhibition: at the top concentration.
As to `CN1CCN(CCCOc2ccc(-c3ccccc3)cc2)CC1`, the “activity change, negative = inhibition” value is 9.29% (inactive).

For `Cc1ccc2oc(=O)n(CCCOc3ccccc3)c2c1`, the “activity change, negative = inhibition” value was 2.92% (inactive).

`CN(C)Cc1c(O)ccc2c1O/C(=C\C=C\c1ccccc1)C2=O`: the “activity change, negative = inhibition” value was 7.22% (inactive).

Consider `Cc1ccccc1OCc1nc2c3cnn(C)c3ncn2n1`, for which the “activity change, negative = inhibition” value was -4.86% (inactive).

Consider `CC(=O)NC1=C(N(C)C2CCS(=O)(=O)C2)C(=O)c2ccccc2C1=O` (centres undefined), for which the “activity change, negative = inhibition” value was -22.3% (inactive).

Take `CCCCC1C(=O)N(c2ccccc2)N(c2ccc(O)cc2)C1=O` (centres undefined): the “activity change, negative = inhibition” value was -3.31% (inactive).

Turning to `O=C(COc1ccc2c(c1)CCC2)N1CCc2ccccc21`, the “activity change, negative = inhibition” value is 3.34% (inactive).

Consider `O=C(Nc1ccccc1)NN(C(=O)CCl)c1ccccc1`, for which the “activity change, negative = inhibition” value is -29.5% (inactive).

Turning to `O=C(CCl)N(c1ccccc1)C1CCS(=O)(=O)C1` (centres undefined), the “activity change, negative = inhibition” value is -45.5% (inactive).

For the compound `CN(C)c1ccc(/C=N/N2CCN(c3ccccn3)CC2)cc1`, the “activity change, negative = inhibition” value is -17.2% (inactive).

As to `Cc1ccc(NC(=O)C2CCN(S(=O)(=O)c3c(C)noc3/C=C/c3ccco3)CC2)nc1`, the “activity change, negative = inhibition” value was -29% (inactive).

For `CCN=c1scc(-c2ccco2)n1/N=C/c1ccc(O)cc1`, the “activity change, negative = inhibition” value was 4.77% (inactive).

As for `NC(=O)C1CCN(C2=C(NS(=O)(=O)c3ccc(Br)cc3)C(=O)c3ccccc3C2=O)CC1`, the “activity change, negative = inhibition” value is -17.1% (inactive).

As for `Cc1ccc(C(CNS(=O)(=O)c2ccc(Br)cc2)N2CCN(C)CC2)cc1` (centres undefined), the “activity change, negative = inhibition” value is -14.8% (inactive).

As for `Cc1ccc(S(=O)(=O)Nc2cccc3cccnc23)cc1`, the “activity change, negative = inhibition” value is -32.9% (inactive).

With `O=C(/C=C/c1ccc2c(c1)OCCO2)c1ccccc1`, the “activity change, negative = inhibition” value was -1.96% (inactive).

For `O=C(NC1=NCCS1)c1ccc(Cl)c(Cl)c1`, the “activity change, negative = inhibition” value is 3.67% (inactive).

Regarding `CC(C)c1ccc(C(=O)Nc2cccnc2)cc1`, the “activity change, negative = inhibition” value was 7.79% (inactive).

Turning to `O=C(NCc1ccccc1)NC1(C(=O)Nc2ccc3c(c2)OCCO3)CCCCC1`, the “activity change, negative = inhibition” value is 10.7% (inactive).

Take `COc1ccc(-n2cc(-c3ccc(C)cc3)[n+]3c2SCC3)cc1`: the “activity change, negative = inhibition” value is -25.4% (inactive).

As to `COc1cc(SC)ccc1C(=O)Nc1nc(C)cs1`, the “activity change, negative = inhibition” value was -42.4% (inactive).

Consider `O=C(Nc1ccc(Br)cc1)c1ccc2c(c1)OCO2`, for which the “activity change, negative = inhibition” value is 9.74% (inactive).

On to `O=C(CSc1nc2ccccc2[nH]1)c1ccc2c(c1)OCO2`, for which the “activity change, negative = inhibition” value is 3.26% (inactive).

On to `Cc1cccc(NC(=O)c2cnn(-c3ccccc3)c2C)c1C`, for which the “activity change, negative = inhibition” value was -1.17% (inactive).

Turning to `CCc1nc2oc3ccc(C)cc3c(=O)c2cc1C(=O)OC`, the “activity change, negative = inhibition” value was -4.11% (inactive).

On to `O=C(N/N=C/C(Cl)=C\c1ccccc1)c1cccs1`, for which the “activity change, negative = inhibition” value was -8.54% (inactive).

`O=C(NCc1ccco1)c1nc2c(nnn2Cc2ccccc2Cl)c(=O)[nH]1`: the “activity change, negative = inhibition” value is -9.09% (inactive).

For the compound `CCOc1ccc(N=C(C)C2=C(O)c3ccccc3C2=O)cc1`, the “activity change, negative = inhibition” value is -2.1% (inactive).

With `Nc1nnc(/C=C/c2ccccc2Cl)s1`, the “activity change, negative = inhibition” value was 2.68% (inactive).

Turning to `O=C(NCC1CCCO1)c1cc(-c2ccc(Cl)cc2Cl)on1` (centres undefined), the “activity change, negative = inhibition” value is -6.27% (inactive).

In the case of `CS/C(N)=N/N=C/c1ccc2c(c1)OCO2`, the “activity change, negative = inhibition” value was -7.25% (inactive).

Take `CN(C)c1nc(-c2ccccn2)nnc1-c1ccccc1`: the “activity change, negative = inhibition” value was -15.3% (inactive).

On to `O=C(/C=C/c1ccc(Cl)c([N+](=O)[O-])c1)c1ccc(O)cc1`, for which the “activity change, negative = inhibition” value is -28.2% (inactive).

Regarding `O=C(c1ccc(S(=O)(=O)Cc2ccccc2Cl)c([N+](=O)[O-])c1)N1CCN(c2ccccn2)CC1`, the “activity change, negative = inhibition” value was -1.04% (inactive).

On to `COc1ccc(/C=C2\SC(=S)N(CCCC(=O)NNC(=O)c3ccccc3O)C2=O)cc1`, for which the “activity change, negative = inhibition” value was -9.93% (inactive).

With `N#C/C(=C(/O)CCl)c1nc2ccccc2[nH]1`, the “activity change, negative = inhibition” value is -37.4% (inactive).

On to `COc1ccc(O)c(/C=N/NC(=O)c2ccc(CSc3nc(C)cc(C)n3)cc2)c1`, for which the “activity change, negative = inhibition” value was -19.8% (inactive).

As for `COc1nc(NC2CCCCC2)nc(NC(C)(C)C)n1`, the “activity change, negative = inhibition” value is -24.6% (inactive).

As to `O=C(CCCc1ccccc1)Nc1cccc(C(=O)O)c1`, the “activity change, negative = inhibition” value is 0.114% (inactive).

As to `CCOC(=O)c1[nH]cnc1N=Nc1c(O)ccc2ccccc12`, the “activity change, negative = inhibition” value was -27.8% (inactive).

For `O=C1N=C(N2CCOCC2)S/C1=C\C=C/c1ccccc1`, the “activity change, negative = inhibition” value was 3.9% (inactive).

Take `Cc1nc(-c2ccccn2)sc1C(=O)Nc1ccc(F)cc1F`: the “activity change, negative = inhibition” value was 2.39% (inactive).

For the compound `O=C(O)c1cc(N/N=C/C(Cl)=C/c2ccccc2)ccc1Cl`, the “activity change, negative = inhibition” value was 6.59% (inactive).

`C=CCNC(=O)c1ccc2nc(Cc3ccc(OC)cc3)oc2c1`: the “activity change, negative = inhibition” value was 18.7% (inactive).

For the compound `Cc1ccc(C(=O)N/C(=C\c2ccc(-c3ccccc3[N+](=O)[O-])o2)C(=O)NCCCN(C)C)cc1`, the “activity change, negative = inhibition” value is -45.4% (inactive).

Take `Cc1ccc(C(=O)N/C(=C\c2ccc(-c3ccccc3[N+](=O)[O-])o2)C(=O)NCCN(C)C)cc1`: the “activity change, negative = inhibition” value is -10.2% (inactive).

As for `CN(C)CCNC(=O)/C(=C/c1ccc(-c2ccc(Cl)cc2)o1)NC(=O)c1ccccc1`, the “activity change, negative = inhibition” value is -17.3% (inactive).

As to `CCOc1ccc(-n2c(-c3ccc(OC)cc3)c[n+]3c2CCCCC3)cc1`, the “activity change, negative = inhibition” value was -35.1% (inactive).

For the compound `CCN(CC)C(=O)CCCOc1ccc(Cl)cc1Cl`, the “activity change, negative = inhibition” value was -1.7% (inactive).

As to `Cc1nc2nc(C)c(NS(=O)(=O)c3ccc4c(c3)CCCC4)c(=O)n2[nH]1`, the “activity change, negative = inhibition” value is -2.75% (inactive).

Turning to `Cc1cccnc1NC(=O)NC(=O)c1ccc(C(C)(C)C)s1`, the “activity change, negative = inhibition” value was 17.4% (inactive).

Turning to `N#Cc1c(NC(=O)CSc2ncn[nH]2)sc2c1CCCC2`, the “activity change, negative = inhibition” value is 6.43% (inactive).

Turning to `N#Cc1c(NC(=O)CSc2ncn[nH]2)sc2c1CCCCC2`, the “activity change, negative = inhibition” value was -2.54% (inactive).

On to `Cn1nnnc1Sc1ncnc2scc(-c3cccs3)c12`, for which the “activity change, negative = inhibition” value was -17.8% (inactive).

Consider `Cc1ccc(-c2nc(-c3ccncc3)no2)cc1C`, for which the “activity change, negative = inhibition” value is 9.82% (inactive).

With `O=C(Nc1cccnc1Cl)c1cc(-c2ccco2)on1`, the “activity change, negative = inhibition” value is 6.82% (inactive).

Regarding `CCN(CC)S(=O)(=O)c1cccc(C(=O)N/N=C(\C)c2ccc(O)cc2O)c1`, the “activity change, negative = inhibition” value is -12.5% (inactive).

With `COc1cc(CN2CCC(C(=O)NCCC(C)C)CC2)ccc1OCc1ccccc1`, the “activity change, negative = inhibition” value was -8.83% (inactive).

Take `O=C(Nc1ccc(Nc2ccncc2)cc1)c1ccc([N+](=O)[O-])cc1`: the “activity change, negative = inhibition” value was -12.4% (inactive).

Consider `O=C(Nc1ccc(Cl)cc1)N1CC=CCC1`, for which the “activity change, negative = inhibition” value was 10.8% (inactive).

For the compound `COc1ccc2oc(=N)c(C(=O)Nc3ccccc3Cl)cc2c1`, the “activity change, negative = inhibition” value was -2.03% (inactive).

On to `CCCCOc1ccc(-c2nnn(C(C)(C)C(=O)OC)n2)cc1`, for which the “activity change, negative = inhibition” value was 2.96% (inactive).

Regarding `CC1=C/C(=N\NC(=S)Nc2cccnc2)CC(C)(C)C1`, the “activity change, negative = inhibition” value is -5.66% (inactive).

Consider `COc1cccc(/C=N/Nc2ncnc3c2ncn3Cc2ccccc2)c1O`, for which the “activity change, negative = inhibition” value is -8.07% (inactive).

`COc1ccc(/C=N/N=C2/SCC(=O)N2Cc2ccccc2)cc1`: the “activity change, negative = inhibition” value is 7.98% (inactive).

`N#Cc1ccc(-c2cccnc2)nc1SCC(=O)c1ccccc1`: the “activity change, negative = inhibition” value is -6.34% (inactive).

Take `COc1ccccc1N1CCN(/N=C/c2ccc([N+](=O)[O-])cc2)CC1`: the “activity change, negative = inhibition” value was 8.57% (inactive).

Regarding `O=C(c1ccc([N+](=O)[O-])s1)N1CCCc2ccccc21`, the “activity change, negative = inhibition” value was -12% (inactive).

`O=Cc1ccc(N2Cc3ccccc3C2)cc1`: the “activity change, negative = inhibition” value was -8.49% (inactive).

Regarding `COc1ccccc1N1CCN(/N=C\c2ccccc2)CC1`, the “activity change, negative = inhibition” value is -2.09% (inactive).

`Cc1ccc(-c2cc3onc(-c4ccccc4)c3c(=O)n2C)cc1`: the “activity change, negative = inhibition” value is -8.74% (inactive).

Turning to `CC(=O)CSc1ccc(-c2nc3cc(C)c(C)cc3[nH]2)cn1`, the “activity change, negative = inhibition” value is 1.88% (inactive).

Consider `O=C(O)c1ccc(Nc2nc3c(s2)CCCC3)cc1`, for which the “activity change, negative = inhibition” value was -11.1% (inactive).

`CC(C)(C)c1ccc(-c2noc(CCC(=O)NCc3ccco3)n2)cc1`: the “activity change, negative = inhibition” value is 8.27% (inactive).

The record behind these values is PubChem BioAssay AID493191 (Broad Institute, 2011).
